Source: PubChem BioAssay (NCI)
The panel holds about 83,000 compounds, 20% with a hit somewhere; the sample as a whole holds those more often.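 Assay: single dose, 48 h. Readout: percent growth (0 = no net growth; negative = cell death). Active: <10.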 Active and inactive are the calls of the source.

Columns and labels:
Test in all cases: NCI-60 one-dose screen, 48 h (100 = growth as untreated, 0 = no growth, -100 = all killed)
Conditions in all cases: 10 µM
[1] = system: EKVX NSCLC
[2] = system: SN12C renal
[3] = system: UO-31 renal
[4] = system: TK-10 renal
[5] = system: ACHN renal
[6] = system: A498 renal
[7] = system: CCRF-CEM leukemia
[8] = system: MOLT-4 leukemia
[9] = system: SR leukemia
[10] = system: CAKI-1 renal

Measured: growth

Cc1ccc(NC(=O)Nc2nc3ccccc3s2)cc1NC(=O)Nc1nc2ccccc2s1
inactive: [1] 99.1% | [2] 86.9% | [3] 66.8% | [4] 111% | [5] 83.7% | [6] 93% | [7] 74.2% | [8] 82.4% | [9] 55.5%

O=C(N/N=C\c1cc(Cl)ccc1[N+](=O)[O-])c1ccco1
inactive: [1] 106% | [2] 99.8% | [3] 104% | [4] 128% | [5] 105% | [10] 89.5% | [7] 102% | [8] 93.6% | [9] 123%

COC(=O)C1(C)Cc2cc(OC(C)=O)c(OC(C)=O)cc2N1 (stereo not given)
active: [9] 1.05%
inactive: [1] 92.2% | [2] 88.8% | [3] 32.3% | [4] 87.9% | [5] 27.3% | [6] 92.8% | [7] 24.1% | [8] 56.6%

COc1ccc2c(c1)N(CCO)C1=C(C(=O)OC1)C2c1cc(OC)c(OC)c(OC)c1 (stereo not given)
inactive: [1] 40.3% | [2] 26% | [3] 15.2% | [4] 66% | [5] 32.8% | [7] 11.6% | [8] 19.3% | [9] 23.5%
active: [6] -12.2%

Cc1nc2ccccc2c(N)c1-c1cc(C)c2c(C)nc3ccccc3c2n1
inactive: [1] 68.4% | [2] 57.9% | [4] 14.3%
active: [3] -95.7% | [5] -92.4% | [6] -12.9% | [7] -42.1% | [8] -50.8% | [9] -39.5%

COc1cc(C(=C2O[C@@H]([C@H]3COC(C)(C)O3)[C@H]3OC(C)(C)O[C@@H]23)c2cc(OC)c(OC)c(OC)c2)cc(OC)c1OC
inactive: [1] 98.5% | [2] 92.9% | [3] 95.8% | [4] 111% | [5] 99.8% | [10] 107% | [7] 103% | [8] 99.8% | [9] 90.6%

CNc1ccc(CSc2ccc(C)cc2)cc1
inactive: [1] 102% | [2] 29.4% | [3] 24.1% | [4] 86.1% | [5] 108% | [10] 73.2% | [7] 43.7% | [8] 82.6% | [9] 80.4%

Cc1cc(N(CCCNc2ccnc3cc(Cl)ccc23)Cc2cccs2)nc(Cl)n1
inactive: [1] 48% | [2] 58.4% | [3] 27.8% | [4] 50.4% | [5] 56.7% | [6] 28.5% | [7] 42% | [8] 11.2%
active: [9] 0.473%

O=C(Nc1cccc(Cl)c1)Nc1nccs1
inactive: [1] 98.1% | [2] 87.7% | [3] 89.9% | [4] 109% | [5] 98.5% | [6] 99.2% | [7] 83.2% | [8] 101%

N#CCCN(NC(=O)OCc1ccccc1)C(=O)OCc1ccccc1
inactive: [1] 91.8% | [2] 106% | [3] 80.7% | [4] 120% | [5] 102% | [10] 88.4% | [7] 99% | [8] 97.1% | [9] 107%

O=C(N/N=C/c1ccccc1)C(Oc1ccccc1)c1ccccc1 (stereo not given)
inactive: [1] 80.8% | [2] 96.5% | [3] 76% | [4] 106% | [5] 93.1% | [10] 85.6% | [7] 93.7% | [8] 101% | [9] 91.8%

CCN(CCCCCCCCCCN1CC(=O)N(CCCCCCCCCCN(CC)Cc2ccccc2OC)CC1=O)Cc1ccccc1OC
active: [1] -0.258% | [2] 9.4% | [3] -74.8% | [5] 3.48% | [10] -12.8% | [7] -25.5% | [8] -32.7% | [9] -61.3%
inactive: [4] 10.1%

COc1ccc(/C(=C2/O[C@@H]([C@H]3COC(C)(C)O3)[C@H]3OC(C)(C)O[C@@H]23)c2cc(OC)c(OC)c(OC)c2)cc1O
active: [9] -13.6%
inactive: [1] 101% | [2] 84.5% | [3] 123% | [4] 117% | [5] 49.5% | [10] 111% | [7] 60.8% | [8] 60.5%

CC(C)(C)c1ccc(N2CSC(=S)N(c3ccc(C(C)(C)C)cc3)C2)cc1
inactive: [1] 84.1% | [2] 99.6% | [3] 79.4% | [4] 111% | [5] 89% | [6] 107% | [7] 88.5% | [8] 100% | [9] 112%

COc1ccc2c(c1)N(CCO)C1=C(C(=O)OC1)C2c1ccccc1 (stereo not given)
inactive: [1] 45% | [2] 48.1% | [3] 47.1% | [4] 44.7% | [5] 48.6% | [7] 20% | [8] 35.4% | [9] 20.7%
active: [6] -5.47%

O=C(Nc1ccc(Cl)c(Cl)c1)Nc1c(Oc2ccc(Cl)c(Cl)c2)ccc(Cl)c1S(=O)(=O)O
inactive: [1] 38.2% | [2] 36.4% | [3] 21.2% | [4] 25.3% | [10] 12.1% | [7] 13.5% | [8] 25%
active: [6] -13.3% | [9] 1.34%

COC(=O)C(=C\c1ccc2c(c1)OCO2)/C(=C/c1ccc2c(c1)OCO2)C(=O)OC
inactive: [1] 97% | [2] 112% | [3] 90.3% | [4] 100% | [5] 94.3% | [6] 106% | [7] 101% | [8] 105% | [9] 98.8%

COc1ccc2nc3ccccc3c(NCCNCC(C)O)c2c1 (stereo not given)
inactive: [3] 17.9%
active: [1] 7.84% | [2] -4.73% | [4] 8.4% | [5] -3.07% | [6] -48.5% | [7] 5.94% | [8] 6.77% | [9] 4.1%

O=C1CC[C@@H]2CCCC[C@@H]2C1
inactive: [1] 99.1% | [2] 95.9% | [3] 75.2% | [4] 114% | [5] 100% | [6] 108% | [8] 96.5% | [9] 94.7%

CCN(CC)CCN1CC(=O)Nc2cc(Cl)ccc21
inactive: [1] 101% | [2] 103% | [3] 82% | [4] 114% | [5] 104% | [6] 87.6% | [7] 101% | [8] 105% | [9] 114%

O=C(O)C(SC(C(=O)O)c1ccccc1)c1ccccc1 (stereo not given)
inactive: [1] 104% | [2] 99.9% | [3] 87.6% | [4] 106% | [10] 91.8% | [6] 107% | [7] 97.8% | [8] 103% | [9] 101%

Nc1ccn(C2CC(O)C(CO)O2)c(=O)n1 (stereo not given)
inactive: [1] 102% | [2] 108% | [3] 96.4% | [4] 148% | [5] 104% | [6] 124% | [7] 116% | [8] 104% | [9] 92.7%

Cc1ccc(-c2nc(/C=C3/C(=O)N(C)c4ccc(F)cc43)c3ccccn23)cc1
inactive: [1] 98.1% | [2] 96.1% | [3] 85.8% | [4] 128% | [5] 88.5% | [6] 95.9% | [7] 111% | [8] 100% | [9] 97.5%

CCN1Cc2c(/C=C/c3ccccc3)nc3ccc(OC)cc3c2N(c2cccc(Cl)c2)C1
inactive: [1] 66.9% | [2] 60.6% | [3] 63.8% | [4] 101% | [5] 98% | [6] 85.5% | [7] 58.6% | [8] 55.4% | [9] 11.7%

CCOC(=O)C(NC(=O)C(Cl)Cl)C(O)c1ccccc1 (stereo not given)
inactive: [1] 109% | [2] 98.8% | [3] 97.6% | [4] 104% | [5] 107% | [6] 99.2% | [7] 150% | [8] 98.3% | [9] 107%

OCC1OC(n2cnc3c(N/N=C\c4ccccn4)ncnc32)C(O)C1O (stereo not given)
active: [1] 7.34% | [3] -23.5%
inactive: [2] 18.9% | [4] 42.1% | [5] 11.8% | [7] 16.8% | [8] 21% | [9] 20.3%

C=C(NC(=O)C(=C)NC(=O)c1csc(C2=NC3c4csc(n4)C4NC(=O)c5csc(n5)C(C(C)(O)C(C)O)NC(=O)C5CSC(=N5)/C(=C/C)NC(=O)C(C(C)O)NC(=O)c5csc(n5)C3(CC2)NC(=O)C(C)NC(=O)C(=C)NC(=O)C(=C)NC(=O)C(C(C)C)NC2C=Cc3c(C(C)O)cc(nc3C2O)C(=O)OC4C)n1)C(N)=O (stereo not given)
active: [3] -42.2% | [4] -9.31% | [6] -30.3% | [7] -31.7% | [8] -15%
inactive: [1] 42.2% | [2] 30.4% | [10] 15.8%

CC(C)=CCc1cc(O)cc2c1OC(C=C(C)C)C1=C2C(=O)C2=C(C1=O)S(=O)(=O)CCN2 (stereo not given)
inactive: [1] 50.2% | [3] 54% | [4] 122% | [5] 73.1% | [6] 103%
active: [2] -44.1% | [7] -11.9% | [8] -43.2% | [9] 3.79%

Oc1[nH]c2ccc(Cl)cc2c1/C=c1/ccc2c(c1)N=C(c1cccs1)N=2
inactive: [1] 66.3% | [2] 54.9% | [3] 72.7% | [4] 81.5% | [10] 52.6% | [6] 44.6% | [7] 31.9% | [8] 42.3% | [9] 37%

CN(C)c1ccc(-c2cc(-c3cccc(NS(C)(=O)=O)c3)nc(N)c2C#N)cc1
active: [9] 9.27%
inactive: [1] 17.3% | [2] 37.9% | [3] 11.2% | [4] 42.1% | [5] 26.1% | [7] 15.9% | [8] 24.3%
